Only some compounds are listed: those with a hit (about 19% of all), similar ones and a draw of the others.
IL1B secr inh – inhibitors of inflammasome signaling (IL-1 beta secretion); THP-1 LPS/ATP IL-1B secretion, AlphaLISA, 16 h; active compounds read low; activity change, % at 57.5 µM; hit rate 4.7% among 360,000; AID 743279; in the data active means activity change below about -50%; inconclusive means mostly about -30% to -49%
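Secreted IL-1B measured by AlphaLISA bead assay after 16 h compound exposure of THP-1 cells; compounds (final up to 57.5 uM) added 1 h before LPS (250 ng/mL) and ATP (1.25 mM) stimulation; lower signal means less secretion.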
TDP1 cell noCPT – qHTS for Inhibitors of human tyrosyl-DNA phosphodiesterase 1 (TDP1): qHTS in cells in absence of CPT. DT40 Tdp1-/- hTDP1 cells, no CPT, ATP luminescence, 48 h. Potency, µM (series often up to 46.2 µM), for inactives: at the highest dose activity change, negative = growth inhibition, hits mostly inhibitors. hit rate 15% among 420,000; further: potency means the concentration at half of the fitted maximal effect; nearly all actives have a fitted effect of over 55% in size
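Stably hTDP1-transfected Tdp1-null chicken DT40 cells were treated with library compounds minus camptothecin and grown for at least 48 hr at 37 °C, after which cellular ATP was quantified by luminescence.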
HT1080 IDH1KD tx – HT-1080 IDH1 knockdown cell toxicity (counter line) | HT-1080 IDH1 knockdown viability, ATP luminescence, 48 h | Potency, µM (doses to about 46.1 µM), without a hit: top-dose activity, negative = toxicity, actives largely listed as cytotoxic | hit rate 2% among 360,000;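 further: potency means the concentration at half of the fitted maximal effect; 0% = DMSO wells and -100% = cell-free medium wells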
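In this qHTS, HT-1080 cells depleted of IDH1 are exposed for 48 h at 37 °C to compound titrations. Toxicity is scored from CellTiter-Glo luminescence, with DMSO as full viability and medium alone as none.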
HT1080NT lethal – kills 2HG-producing HT-1080-NT fibrosarcoma cells; HT-1080-NT fibrosarcoma viability, CellTiter-Glo ATP luminescence, 48 h; Potency, µM (series often up to 46.1 µM), for the others: at the top dose activity, negative = less viability, actives largely listed as cytotoxic; hit rate 1.6% among 360,000; AID 686970;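 further: NT is the 2HG producing partner of a matched IDH1 knockdown line; potency means the concentration at half of the fitted maximal effect; 0% = DMSO-treated cells and -100% = media-only wells without cells; nearly all actives have a fitted effect of over 55% in size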
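Read-out is CellTiter-Glo luminescence after 10 minutes at room temperature, following 48 hours' compound treatment of HT-1080-NT cells (750 cells/well, RPMI, 5% FBS, 37 degrees C).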
TDP1 cell CPT – DT40-hTDP1 cell growth loss with CPT | Potency, µM (highest dose often 46.2 µM), inactives show top-dose activity change, negative = growth inhibition, actives largely listed as inhibitors | hit rate 12% among 420,000 | chicken DT40 Tdp1-/-;hTDP1 cells + 20 nM CPT, ATP luminescence, 48 h; further: potency means the concentration at half of the fitted maximal effect; nearly all actives have a fitted effect of over 55% in size
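Chicken DT40 Tdp1-/- cells complemented with human TDP1, 400 cells/well, exposed to compounds plus 20 nM camptothecin for at least 48 h at 37 C; viability read as ATP content by CellTiter-Glo luminescence.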
* marks the source's active call; other numbers are inactive results; ? = inconclusive; . = no result given; ! = a repeat was not active; [ ] = remark or other dose. Unless noted, the call rests on the fitted dose curve; in most records, active means well fitted curve in the direction sought with a large enough effect; inconclusive means small, poorly fitted or top-dose-only effect, or another doubt; inactive means no such curve, though single readings can be large; an effect the other way counts as inactive or inconclusive. Unless noted, on the % scale 0 is the no-effect control and ±100 the full control effect.

SMILES	IL1B secr inh	TDP1 cell noCPT	HT1080 IDH1KD tx	HT1080NT lethal	TDP1 cell CPT
COc1ccc(C=O)cc1C1=CC(=O)C[C@H](c2ccc(Cl)cc2)C1	-7	?	?	?	?
O=C(O)CCn1[nH]c(=O)ccc1=O	11	-12%	10%	22%	-9%
NC(=O)c1ccc(N2CCN(S(=O)(=O)c3ccccc3)CC2)c([N+](=O)[O-])c1	-11	7.3µM*	-24%	-18%	?
O=C(O)c1cc(=O)c2c3nc4ccccc4oc-3cc(=O)c2[nH]1	.	11µM*!	.	.	25µM*
Brc1ccc[n+](CCC2CCCCC2)c1	.	10µM*	.	.	?
COc1ccc2nc(C)cc(SCC(=O)NNC(=O)COc3ccccc3)c2c1	-8	?	8%	0%	?
Cc1ccccc1NC1c2ccccc2C(=O)N1Cc1ccco1 (stereo unspecified)	25	-30%	-17%	0%	-8%
O=C(CS(=O)(=O)c1c[nH]c2ccccc12)N1CCc2ccccc21	-24	-22%	-2%	-2%	6%
CCc1ccc(OCC(O)Cn2c(N3CCCCC3)nc3c2c(=O)[nH]c(=O)n3C)cc1 (stereo unspecified)	53	?	0%	-1%	?
O=C(Nc1ccc(Br)cc1)c1cc(Br)c(Br)s1	.	19µM*	.	.	?
CCOc1ccc2[nH]cc(C(=O)NCCc3ccccc3)c(=O)c2c1	-54*	?	-2%	-20%	?
CCOC(=O)c1ccc(N2C(=O)c3[nH]nc(-c4ccc(OCC)cc4)c3C2c2cccs2)cc1 (stereo unspecified)	.	3.7µM*	.	.	7.3µM*
Cc1ccc(CCNC(=O)c2ccc3c(Cl)c4c(nc3c2)CCCC4)cc1	.	18µM*	.	.	?
CC(=O)C(Sc1ccc2nnc(-c3ccc(F)cc3)n2n1)C(C)=O	7	-28%	-13%	-4%	?
CCOC(=O)C(CC)n1nc(C)c2c(C)n(-c3ccc(C)cc3)nc2c1=O (stereo unspecified)	.	16µM*	.	.	18µM*
O=c1c2ccccc2nc2n1CC/C2=C\N1CCN(c2ccc([N+](=O)[O-])cc2)CC1	-6	-20%	1%	-13%	-22%
CCc1ccc(N=c2c([N+](=O)[O-])nn(-c3ccccc3)n2O)cc1	-2	?	?	0%[9.24 µM]	?
Cc1ccc(-n2cc(CNCCCn3cccn3)c(-c3cccc(C)c3)n2)cc1	-99*	16µM*	?	?	13µM*
COC(=O)CN1C(=O)[C@H]2[C@@H](/C=C/c3ccccc3)N3C(=O)CN(CCO)C(=O)[C@@]3(Cc3ccccc3)[C@H]2C1=O	17	1%	7%	9%	1%
CC(C)c1ccc2nc(NC(=O)C3CC3)sc2c1	-57*	?	-15%	-17%	?
COc1ccc(-n2c(=O)c(CCc3ccccc3)nc3cnc(N4CCNCC4)nc32)cc1	.	-12%	.	.	?
O=C(NCc1ccco1)C1CCCN(c2nnc(-n3cccc3)s2)C1 (stereo unspecified)	-11	3%	?	2.6µM*	-5%
CCOC(=O)CN(Cc1ccccc1)C(C(=O)NC1CCCCC1)c1ccccc1 (stereo unspecified)	.	15µM*	.	.	21µM*
COC(=O)c1sccc1S(=O)(=O)N(CC(=O)Nc1cc(C)ccc1C)c1ccc(C)c(C)c1	.	21µM*	.	.	21µM*
COCCCNCCCCOc1cccc(Br)c1	-21	?	3%	-3%	?
c1cnc2c(c1)ccc1cccnc12	110	3.7µM*	7.3µM*	7.3µM*	3.7µM*
CC1=C(C(=O)OCc2ccccc2)C(c2ccccc2Br)NC(=O)N1 (stereo unspecified)	-72*	?	-27%	-23%	-2%
COCc1cc(CN2CCN(C)CC2)c(O)c2ncccc12	20	3.3µM*	?	?	4.1µM*

Source: PubChem
